# Results published in PMC7862700, “An all-to-all approach to the identification of sequence-specific readers for epigenetic DNA modifications on cytosine”.
# Columns and labels:
# Experiment in all cases: DAPPL (digital affinity profiling via proximity ligation, sequencing); 10 mM Tris-HCl pH 7.5, 50 mM NaCl, 1 mM DTT, 4% glycerol, room temperature, 30 min; GST-TFs on glutathione beads, 16-mer random dsDNA library, 0.1% formaldehyde crosslink after washing; high values mean tight binding
# ELK1 = target: T1, ELK1 (Homo sapiens, UniProt P19419 1-428); conditions: protein: recombinant; tags: N-terminal GST; dsDNA, one strand shown
# T1 sequence: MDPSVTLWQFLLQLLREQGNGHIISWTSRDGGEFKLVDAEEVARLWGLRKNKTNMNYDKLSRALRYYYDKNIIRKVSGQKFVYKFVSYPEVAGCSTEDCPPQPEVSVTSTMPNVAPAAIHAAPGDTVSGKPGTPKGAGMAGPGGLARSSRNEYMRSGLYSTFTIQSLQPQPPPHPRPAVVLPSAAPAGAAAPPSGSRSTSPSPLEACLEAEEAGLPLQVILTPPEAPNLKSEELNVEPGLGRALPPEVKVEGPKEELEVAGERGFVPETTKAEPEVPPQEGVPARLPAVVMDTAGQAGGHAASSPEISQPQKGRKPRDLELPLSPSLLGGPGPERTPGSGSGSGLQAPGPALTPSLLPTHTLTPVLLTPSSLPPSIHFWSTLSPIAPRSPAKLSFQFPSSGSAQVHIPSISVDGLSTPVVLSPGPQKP
# Outline: (§1)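 Pools were built from human transcription factors expressed in yeast as GST fusions, captured on glutathione beads and DNA-barcoded, along with a tag-only sample. Incubation with 200 nmole of a 16-mer random double-stranded DNA library lasted 30 min at room temperature in Tris/NaCl/DTT/glycerol buffer, and was followed by washing, 0.1% formaldehyde crosslinking, proximity ligation, PCR amplification and Illumina NextSeq500 sequencing. Binding signal is the quotient of each hexamer's read frequency for a factor and its frequency for the tag-only sample.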
# GABPA = target: T2, GABPA (Homo sapiens, UniProt Q06546 1-454); conditions: protein: recombinant; tags: N-terminal GST; dsDNA, one strand shown
# T2 sequence: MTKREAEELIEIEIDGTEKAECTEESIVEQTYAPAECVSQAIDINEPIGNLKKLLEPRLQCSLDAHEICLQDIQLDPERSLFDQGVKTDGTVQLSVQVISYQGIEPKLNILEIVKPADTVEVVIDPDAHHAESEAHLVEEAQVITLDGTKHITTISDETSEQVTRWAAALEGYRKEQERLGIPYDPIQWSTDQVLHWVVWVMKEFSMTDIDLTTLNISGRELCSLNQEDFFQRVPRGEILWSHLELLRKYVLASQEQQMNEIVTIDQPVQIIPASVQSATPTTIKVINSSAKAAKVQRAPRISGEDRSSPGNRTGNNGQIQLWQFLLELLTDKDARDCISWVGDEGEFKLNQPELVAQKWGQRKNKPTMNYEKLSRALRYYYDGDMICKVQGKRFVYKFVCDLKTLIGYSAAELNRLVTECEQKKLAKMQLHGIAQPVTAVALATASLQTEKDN
# Outline: as §1
# ERG = target: T3, ERG (Homo sapiens, UniProt P11308 1-479); conditions: protein: recombinant; tags: N-terminal GST; dsDNA, one strand shown
# T3 sequence: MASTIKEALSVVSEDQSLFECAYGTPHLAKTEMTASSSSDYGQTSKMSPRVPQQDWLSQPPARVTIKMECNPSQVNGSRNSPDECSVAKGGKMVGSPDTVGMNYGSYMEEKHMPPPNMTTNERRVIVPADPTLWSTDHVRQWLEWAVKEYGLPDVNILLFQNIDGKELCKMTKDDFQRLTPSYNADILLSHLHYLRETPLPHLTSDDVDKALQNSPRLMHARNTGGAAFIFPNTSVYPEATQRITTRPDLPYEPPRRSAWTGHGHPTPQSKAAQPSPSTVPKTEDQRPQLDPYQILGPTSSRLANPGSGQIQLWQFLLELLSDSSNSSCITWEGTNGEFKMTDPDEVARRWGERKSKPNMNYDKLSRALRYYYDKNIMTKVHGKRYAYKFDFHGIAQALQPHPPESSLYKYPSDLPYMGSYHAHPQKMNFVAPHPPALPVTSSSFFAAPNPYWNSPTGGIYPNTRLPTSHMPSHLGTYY
# Outline: as §1
# EHF = target: T4, EHF (Homo sapiens, UniProt Q9NZC4 1-300); conditions: protein: recombinant; tags: N-terminal GST; dsDNA, one strand shown
# T4 sequence: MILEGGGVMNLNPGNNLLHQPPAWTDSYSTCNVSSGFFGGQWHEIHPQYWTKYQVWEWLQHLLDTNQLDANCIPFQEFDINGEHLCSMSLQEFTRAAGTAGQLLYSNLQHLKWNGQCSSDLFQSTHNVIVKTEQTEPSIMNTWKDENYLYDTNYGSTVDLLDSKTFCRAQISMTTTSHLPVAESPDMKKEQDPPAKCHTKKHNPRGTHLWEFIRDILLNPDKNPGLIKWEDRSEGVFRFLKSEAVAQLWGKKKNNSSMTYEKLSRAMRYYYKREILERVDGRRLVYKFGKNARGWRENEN
# Outline: as §1
# HSF1 = HSF1 (Homo sapiens, UniProt Q00613 1-529); conditions: protein: recombinant; tags: N-terminal GST; chain copies: 3; dsDNA, one strand shown
# Outline: as §1
# ELF4 = ELF4 (Homo sapiens, UniProt Q99607 1-663); conditions: protein: recombinant; tags: N-terminal GST; dsDNA, one strand shown
# Outline: as §1
# CRX = CRX (Homo sapiens, UniProt O43186 1-299); conditions: protein: recombinant; tags: N-terminal GST; dsDNA, one strand shown
# Outline: as §1
# ETV7 = target: T5, ETV7 (Homo sapiens, UniProt Q9Y603 1-341); conditions: protein: recombinant; tags: N-terminal GST; dsDNA, one strand shown
# T5 sequence: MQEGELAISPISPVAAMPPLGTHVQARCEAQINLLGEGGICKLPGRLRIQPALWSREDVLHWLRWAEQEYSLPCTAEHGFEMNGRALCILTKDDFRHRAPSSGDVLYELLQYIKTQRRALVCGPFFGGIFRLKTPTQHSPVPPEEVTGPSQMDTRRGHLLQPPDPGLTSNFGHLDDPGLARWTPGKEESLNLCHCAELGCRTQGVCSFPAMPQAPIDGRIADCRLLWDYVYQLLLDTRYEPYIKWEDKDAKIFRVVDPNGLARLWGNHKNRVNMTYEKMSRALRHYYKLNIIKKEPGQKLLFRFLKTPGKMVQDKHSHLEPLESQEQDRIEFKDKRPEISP
# Outline: as §1
# SPI1 = SPI1 (Homo sapiens, UniProt P17947 1-270); conditions: protein: recombinant; tags: N-terminal GST; dsDNA, one strand shown
# Outline: as §1
# SPIC = target: T6, SPIC (Homo sapiens, UniProt Q8N5J4 1-248); conditions: protein: recombinant; tags: N-terminal GST; dsDNA, one strand shown
# T6 sequence: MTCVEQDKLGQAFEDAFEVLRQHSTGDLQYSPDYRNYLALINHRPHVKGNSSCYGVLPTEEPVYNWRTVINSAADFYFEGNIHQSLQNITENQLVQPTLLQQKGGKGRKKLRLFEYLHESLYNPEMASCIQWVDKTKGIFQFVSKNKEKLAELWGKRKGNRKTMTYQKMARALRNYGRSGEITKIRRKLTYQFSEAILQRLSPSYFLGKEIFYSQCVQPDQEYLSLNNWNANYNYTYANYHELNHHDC
# Outline: as §1
# ERF = target: T7, ERF (Homo sapiens, UniProt P50548 1-548); conditions: protein: recombinant; tags: N-terminal GST; dsDNA, one strand shown
# T7 sequence: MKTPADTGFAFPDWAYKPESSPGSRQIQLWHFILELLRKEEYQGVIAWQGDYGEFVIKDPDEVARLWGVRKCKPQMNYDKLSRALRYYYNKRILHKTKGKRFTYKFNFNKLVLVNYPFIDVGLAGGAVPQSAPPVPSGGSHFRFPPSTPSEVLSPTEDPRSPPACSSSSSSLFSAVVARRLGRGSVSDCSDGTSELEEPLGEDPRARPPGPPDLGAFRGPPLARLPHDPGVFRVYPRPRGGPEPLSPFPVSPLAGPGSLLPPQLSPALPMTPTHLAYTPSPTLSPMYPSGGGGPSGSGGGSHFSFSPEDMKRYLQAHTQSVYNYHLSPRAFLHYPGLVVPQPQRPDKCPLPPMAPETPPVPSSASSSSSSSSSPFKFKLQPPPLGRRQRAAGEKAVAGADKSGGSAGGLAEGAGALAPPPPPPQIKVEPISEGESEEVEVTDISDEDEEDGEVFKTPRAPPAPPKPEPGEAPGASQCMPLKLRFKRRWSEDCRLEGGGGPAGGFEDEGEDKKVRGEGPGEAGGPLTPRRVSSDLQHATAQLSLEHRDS
# Outline: as §1
# Sequence of HSF1 (Q00613 whole entry): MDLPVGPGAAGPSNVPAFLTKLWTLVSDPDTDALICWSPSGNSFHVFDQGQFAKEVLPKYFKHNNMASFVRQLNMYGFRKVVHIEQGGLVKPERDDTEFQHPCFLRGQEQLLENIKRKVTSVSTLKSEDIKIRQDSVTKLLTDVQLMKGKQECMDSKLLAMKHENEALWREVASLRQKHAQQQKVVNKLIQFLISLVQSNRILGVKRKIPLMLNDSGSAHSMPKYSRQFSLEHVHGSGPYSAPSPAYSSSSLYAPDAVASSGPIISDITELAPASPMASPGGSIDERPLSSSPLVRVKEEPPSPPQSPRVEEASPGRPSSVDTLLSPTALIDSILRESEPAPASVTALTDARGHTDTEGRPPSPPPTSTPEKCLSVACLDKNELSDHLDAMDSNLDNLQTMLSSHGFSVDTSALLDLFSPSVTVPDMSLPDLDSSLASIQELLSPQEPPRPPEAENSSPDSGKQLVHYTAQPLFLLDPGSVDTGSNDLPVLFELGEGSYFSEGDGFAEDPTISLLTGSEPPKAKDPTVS
# Sequence of CRX (O43186 whole entry): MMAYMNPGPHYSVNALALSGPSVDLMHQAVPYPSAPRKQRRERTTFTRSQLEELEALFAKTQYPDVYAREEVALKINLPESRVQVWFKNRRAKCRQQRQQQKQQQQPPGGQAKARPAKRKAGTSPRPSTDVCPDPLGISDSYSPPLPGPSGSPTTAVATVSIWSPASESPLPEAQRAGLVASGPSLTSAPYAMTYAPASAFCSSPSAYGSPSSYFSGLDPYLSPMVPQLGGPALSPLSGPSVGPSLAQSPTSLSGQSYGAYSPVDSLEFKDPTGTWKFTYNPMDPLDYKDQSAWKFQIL
# Sequence of ELF4 (Q99607 whole entry): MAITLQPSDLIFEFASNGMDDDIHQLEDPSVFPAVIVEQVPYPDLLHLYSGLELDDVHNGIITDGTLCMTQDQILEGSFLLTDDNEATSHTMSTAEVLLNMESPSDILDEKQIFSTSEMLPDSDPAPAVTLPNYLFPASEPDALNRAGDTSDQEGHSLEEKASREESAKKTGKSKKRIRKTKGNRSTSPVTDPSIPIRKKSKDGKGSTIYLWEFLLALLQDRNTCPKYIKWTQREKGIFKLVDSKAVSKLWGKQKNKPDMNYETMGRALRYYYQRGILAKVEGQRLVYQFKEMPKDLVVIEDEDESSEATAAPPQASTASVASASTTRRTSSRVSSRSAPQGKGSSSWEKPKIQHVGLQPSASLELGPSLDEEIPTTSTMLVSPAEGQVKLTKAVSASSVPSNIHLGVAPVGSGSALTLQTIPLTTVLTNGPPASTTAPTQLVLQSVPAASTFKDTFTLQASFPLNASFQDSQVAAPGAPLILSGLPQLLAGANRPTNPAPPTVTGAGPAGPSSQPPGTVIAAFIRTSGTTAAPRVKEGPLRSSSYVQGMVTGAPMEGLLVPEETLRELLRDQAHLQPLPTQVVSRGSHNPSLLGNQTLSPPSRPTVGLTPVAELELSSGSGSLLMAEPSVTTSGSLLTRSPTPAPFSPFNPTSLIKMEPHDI
Sequence,binding signal (ELK1),binding signal (GABPA),binding signal (ERG),binding signal (EHF),binding signal (HSF1),binding signal (ELF4),binding signal (CRX),binding signal (ETV7),binding signal (SPI1),binding signal (SPIC),binding signal (ERF)
TCGGCT,"1.02 fold enrichment (6-mer frequency, TF over GST control)","1.03 fold enrichment (6-mer frequency, TF over GST control)","1.09 fold enrichment (6-mer frequency, TF over GST control)","1.02 fold enrichment (6-mer frequency, TF over GST control)","1.15 fold enrichment (6-mer frequency, TF over GST control)","1.1 fold enrichment (6-mer frequency, TF over GST control)","1.34 fold enrichment (6-mer frequency, TF over GST control)","1.05 fold enrichment (6-mer frequency, TF over GST control)",,,
TCGAAA,,,,,"2.08 fold enrichment (6-mer frequency, TF over GST control)",,"1.16 fold enrichment (6-mer frequency, TF over GST control)","1.05 fold enrichment (6-mer frequency, TF over GST control)","1.02 fold enrichment (6-mer frequency, TF over GST control)","1.06 fold enrichment (6-mer frequency, TF over GST control)","1.01 fold enrichment (6-mer frequency, TF over GST control)"
TTGAGA,,,,,"1.06 fold enrichment (6-mer frequency, TF over GST control)",,"1.02 fold enrichment (6-mer frequency, TF over GST control)",,,"1.02 fold enrichment (6-mer frequency, TF over GST control)",
